# Source: PubChem
# TTR transcr act: increases transthyretin transcription. SH-SY5Y TTR promoter Gaussia luciferase, luminescence; 100% = recombinant luciferase protein wells. activation, % at 16.7 µM. actives 1.3% (n = 92,000). AID 1117267;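 active means activation above the mean of all tested compounds plus 3 SD, cut at about 9.5% in these data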;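 further: cells exposed to compounds for one day before reading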
# HuH7 TTR inh: counter-screen for TTR activators: TTR transcription inhibitors in HuH7 cells | AID 1117279 | inhibition, % at 16.7 µM | HuH7 TTR promoter-Gaussia luciferase reporter, luminescence | actives 4% (n = 1,100) | shares compounds with TTR transcr act;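 active means average inhibition above the solvent-only control wells' mean plus 3 SD, cut at about 15% in these data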;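 further: inhibitors lower well luminescence so higher value means more inhibition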
# TTR act confirm: human TTR transcription activation, confirmation; shares compounds with TTR transcr act; 1,100 tested, under 10 active; activation, % at 16.7 µM; SHSY5Y TTR promoter Gaussia luciferase, luminescence; 100% = purified Lucia enzyme wells, no cells;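 active means mean activation above a set limit taken from the earlier primary screen, cut at about 11% in these data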
# A number is an active result; - = inactive. Shown is part of a subset that was picked to be rich in hits.
SMILES,TTR transcr act,others
Cc1ccc(SCCN2CCC(O)CCC2=O)cc1 (centres undefined),23,HuH7 TTR inh=-;TTR act confirm=-
CC1CCCC(NC(=O)COC(=O)Cc2ccc(Cl)cc2)C1C (centres undefined),-,
O=C(NCCCCNC(=O)c1cccs1)c1cccs1,-,
Cc1ccc(F)cc1CNC(=O)C1CCC(=O)N(CCc2ccccc2)C1 (centres undefined),-,
CS(=O)(=O)N1N=C(c2cccs2)CC1c1ccccc1 (centres undefined),-,
COc1ccc(S(=O)(=O)CCC(=O)N2CCN(c3ccc(F)cc3)CC2)cc1,10,HuH7 TTR inh=-;TTR act confirm=-
O=C1CCN(Cc2ccccc2)C=C1c1ccc(C(F)(F)F)cc1,-,
Cc1cc(NC(=O)CCOc2ccc(F)cc2)no1,-,
COc1cc(NC(=S)N(C)C)c(OC)cc1Cl,-,
CC(C)CN1CCNC(=O)C1CC(=O)NCCc1cnn(-c2ccccc2)c1 (centres undefined),13.1,HuH7 TTR inh=-;TTR act confirm=-
CCCNC(=O)C1(C)CCCN(C(=O)c2ccccc2OC(F)(F)F)C1 (centres undefined),-,
CCC[C@H]1[C@@H](OC(=O)NCc2cccc(Cl)c2)CC[C@@]23CCCN2C(=O)CCC[C@@H]13,-,
C/C=C/C(=O)OCC(=O)Nc1ccc(OC)c(OC)c1,-,
COc1cccc(CC2(CO)CCCN(Cc3cn[nH]c3-c3ccccc3)C2)c1 (centres undefined),10,HuH7 TTR inh=-;TTR act confirm=-
COC(CNC(=O)[C@H](Cc1c[nH]c2ccccc12)NC1(C(=O)NC2CCCCC2)CCCCC1)OC,-,
Cc1ccccc1CN[C@@H]1CC[C@@]23CCCN2C(=O)CCC[C@H]3C1,-,
CCOC(CCNC(=O)c1cn(-c2cccc(C)n2)cn1)OCC,-,
O=C1CCN(c2ncccc2[N+](=O)[O-])CC1,12,HuH7 TTR inh=-;TTR act confirm=-
CCOC(=O)N1CCN(C(=O)C[C@H]2C[C@@]3(C(=O)OC)C(=C[C@H](COCc4ccccc4)O[C@@H]3C)N(Cc3ccco3)C2=O)CC1,-,
c1ccc(CNC23CC4CC(CC(C4)C2)C3)nc1,-,
O=C(NNc1nc(N2CCOCC2)nc(N2CCOCC2)n1)c1ccccc1,23,HuH7 TTR inh=-;TTR act confirm=-
C[C@H](CO)N1C[C@H](C)[C@@H](CN(C)C(=O)NC2CCCC2)Oc2cc(Br)ccc2S1(=O)=O,18,HuH7 TTR inh=-;TTR act confirm=-
C[C@H]1[C@@H](OC(=O)N2CCCC2)CC[C@@]23CCCN2C(=O)CCC[C@@H]13,-,
COC(=O)c1cc(-c2ccc(F)cc2OCc2ccccc2)c(=O)n2c1CCC2,-,
Fc1c(-c2ccc3ncnc(NCc4cccs4)c3c2)ccc2c1OCO2,-,
SMILES,TTR transcr act,others
Cc1ccc(-c2n[nH]c(=S)n2/N=C/c2ccncc2)cc1,10.0,HuH7 TTR inh=-;TTR act confirm=-
Cc1ccc(S(=O)(=O)CCOC(=O)CNC(=O)OCc2ccccc2)cc1,-,
COc1ccc(-c2cc3ccccc3n2CC(O)Cn2nc(C)cc2C)cc1 (centres undefined),-,
COc1ccc(C(=O)NCC(=O)OCC(=O)NCc2cccs2)cc1,-,
O=C(NC(=O)c1ccccc1F)OCc1ccc(Cl)cc1Cl,19.8,HuH7 TTR inh=-;TTR act confirm=-
C[C@H]1[C@@H](OC(=O)NCc2cccc(C(F)(F)F)c2)CC[C@@]23CCCN2C(=O)CCC[C@@H]13,-,
CCCCCn1nnnc1C1(C)CSCC(=O)N1Cc1ccco1 (centres undefined),-,
COC(=O)[C@@]12CCCN1[C@H](c1ccc(SC3CCCCC3)cc1)[C@H]1C(=O)N(C)C(=O)[C@H]12,-,
CC[C@]12c3[nH]c4cc(CCC(=O)N(C)C)ccc4c3CCN1C(=O)[C@@H](CC(=O)NCc1ccc(OC)c(OC)c1)C[C@@H]2C(=O)N1CCN(C(=O)C2CC2)CC1,-,
Cc1cccc(C)c1NC(=O)CN(C)C(=O)c1cccc(S(=O)(=O)N2CCN(c3ccccc3)CC2)c1,-,
Cc1ccccc1CN1CCCCC(NC(=O)c2ccc3ccccc3c2)C1=O (centres undefined),-,
COc1cc2ncnc(NCc3ccccc3)c2cc1OC,-,
CC(=O)Nc1c(-c2ccc(F)cc2)nc2ncccn12,-,
C[C@H]1CN([C@@H](C)CO)S(=O)(=O)c2ccc(Br)cc2O[C@H]1CN(C)C(=O)CN(C)C,-,
CN1C2=N[C@@H](c3ccc4c(c3)OCO4)CC(=O)N2/C(=C\c2ccccc2)[C@@H]1c1ccccc1,-,
O=S(=O)(Nc1ccc(C(O)(C(F)(F)F)C(F)(F)F)cc1)c1cccc2cccnc12,-,
Cc1ccc(SCCN2CCN(C)CCC2=O)cc1,-,
CCOc1ccc(N2C(=O)CC(Sc3nc(C)cc(C)c3C#N)C2=O)cc1 (centres undefined),-,
Cc1noc(C)c1NC(=O)N(C)C[C@H]1OCc2cn(nn2)CCCC(=O)N([C@H](C)CO)C[C@@H]1C,-,
CC(=O)c1sc(-c2ccccc2)cc1NS(=O)(=O)c1ccccc1,-,
Cc1ccc(Nc2n[nH]c(=S)s2)cc1F,-,
CCCC1CCC2(CC1)CCC2OC(=S)NCc1ccc(Cl)cc1 (centres undefined),-,
COc1ccc(Cc2c(C3CCCCC3)nc3ccc(Cl)cn23)c(C)c1,-,
N#CC1CCN(c2ncccc2[N+](=O)[O-])CC1,-,
O=C(O)CSCC(=O)NCc1ccc(Cl)cc1,-,
SMILES,TTR transcr act,others
CCc1nnc(NC(=O)CSc2nnc(-c3cc4ccccc4cc3O)n2CCOC)s1,-,
CC(=O)c1cccc(NC(=O)CN(c2ccccc2)S(C)(=O)=O)c1,12,HuH7 TTR inh=-;TTR act confirm=-
CCOC(=O)[C@]12CCCC=C1N(Cc1ccc(OC)cc1)C(=O)[C@@H]2CC(=O)NCCCOC,-,
COC(=O)[C@]12C[C@H](CC(=O)NCC34CC5CC(CC(C5)C3)C4)C(=O)N(Cc3ccco3)C1=C[C@H](C(C)C)O[C@@H]2C1CC1,-,
Cc1ccnc(Nc2cccnc2)n1,-,
CN(C)[C@H]1CCN(c2ccc3c(c2)O[C@@H]2CCN(C2)S3(=O)=O)C1,-,
O=S1(=O)[C@H]2C[C@@H]3C=C[C@@]2(CN1Cc1ccc(Cl)cc1)O3,17,HuH7 TTR inh=-;TTR act confirm=-
COc1ccc(CN[C@@H]2CC[C@@]34CCCN3C(=O)CCC[C@H]4C2)cc1OC,-,
CC(C)(C)OC(=O)NC(Cc1ccccc1)C1CC(C#N)C(=O)O1 (centres undefined),-,
CC(=O)O[C@H](COc1c2ccoc2cc2oc(=O)ccc12)C(C)(C)O,-,
Cc1noc(C)c1NC(=O)Nc1cccc2c1O[C@H](CN(C)C(=O)NC1CCCCC1)[C@@H](C)CN([C@H](C)CO)C2=O,-,
CCOC(=O)Cc1csc(NC(=O)COc2cccc(C)c2)n1,-,
O=C1CCN(Cc2ccccc2)C=C1c1ccc2ccccc2c1,10.4,HuH7 TTR inh=-;TTR act confirm=-
CSc1ncccc1C(=O)OCC(=O)NCc1cccs1,-,
